From PubChem BioAssay (NCI)
Several values for one entry are separate records, joined by “and”; a condition that tells them apart may be missing. Identical values can stand only once. Compounds without any hit were thinned out: in the full panel of roughly 83,000, 20% have a hit.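 Interpretation: 100, growth as untreated; towards 0, rising growth inhibition; 0, no net growth; 0 to -100, cell death. Compounds scoring below 10 were considered active.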 Activity calls are given as the source filed them.

The molecules below were run on HL-60(TB) leukemia (assay: NCI-60 one-dose screen, 48 h (100 = growth as untreated, 0 = no growth, -100 = all killed)). Settings: 10 µM unless noted.

Q: For `CCCN(CCC)C(=O)c1ccc(C)cc1`, which growth is on record?
A: The growth was 100% (inactive).

Q: Which growth does the source give for `NN1C(=O)CSC1=S` here?
A: Its growth is 126% (inactive).

Q: For `Cc1cc(C(=O)CSc2nc3ccccc3c(=O)[nH]2)c(C)n1C`, which growth is on record?
A: The growth was 102% (inactive).

Q: `O=C1c2ccccc2C(=O)c2c1oc1c2c(=O)[nH]c2ccccc21` was tested. Which growth did it give?
A: The growth was 2.26% (active).

Q: Which growth does the source give for `COC(=O)CCC1=C(C)C2=NC1=CC1=NC(=CC3=NC(=Cc4[nH]c(/c(=C(/C)O)c4C)=C2)C(C(C)=O)=C3C)C(C)=C1CCC(=O)OC` here?
A: Its growth is 78.2% (inactive).

Q: Which growth does the source give for `Nc1ccccc1NC(=O)CCCCC(=O)Nc1ccc2c(c1)/C(=C/c1ccc[nH]1)C(=O)N2` here?
A: Its growth is 89.6% (inactive).

Q: With `CN(C)c1ccc2nc3ccc(N)cc3[n+](-c3ccccc3)c2c1` as the molecule, how does the growth read?
A: Its growth is -5.21% (active) and 4.22% (active).

Q: How did the growth turn out when `O=S(=O)(Nc1ccc(Cl)c(C(F)(F)F)c1)c1ccc(-c2cnc(C3CC3)o2)cc1` was run?
A: The growth was -38.6% (active).

Q: For `O=C1C=CC(=O)N1c1ccccn1`, which growth is on record?
A: Its growth is 55.7% (inactive).

Q: `CC(C)(C)c1nn(-c2ccccc2)c2c1C(=O)CSC(c1ccccc1Cl)N2` (stereo not given) was tested. Which growth did it give?
A: The growth was -2.32% (active).

Q: With `CCC(C(=O)[C@@H](C)[C@@H](O)[C@H](C)[C@@H]1O[C@@H]([C@@H](CC)C(=O)ONC(=O)c2ccccc2)CC[C@@H]1C)[C@H]1O[C@]2(C=CC(=O)[C@]3(CC[C@@](C)([C@H]4CC[C@](O)(CC)[C@H](C)O4)O3)O2)[C@H](C)C[C@@H]1C` (stereo not given in full) as the molecule, how does the growth read?
A: Its growth is -63.9% (active).

Q: Which growth does the source give for `CC(=O)c1cc(O)c2ccccc2c1O` here?
A: The growth was 63.9% (inactive).

Q: How did the growth turn out when `Cc1cc(Cl)ccc1NC(=O)c1cc2ccccc2cc1O` was run?
A: The growth was 1.45% (active).

Q: For `C(=N\OCCc1ccccc1)/c1ccccn1`, which growth is on record?
A: The growth was 99.3% (inactive) and 85.5% (inactive).

Q: With `O=S(=O)(NC1c2ccccc2Oc2ccccc21)c1ccccc1` as the molecule, how does the growth read?
A: The growth was 86.5% (inactive).

Q: `O=C(Nc1ccccc1)OCC(CN1CCCCC1)OC(=O)Nc1ccccc1` (stereo not given) was tested. Which growth did it give?
A: The growth was 69.3% (inactive) and 95% (inactive).

Q: `O=C1N(C2CCCCC2)C(=O)N1C1CCCCC1` was tested. Which growth did it give?
A: The growth was -16.2% (active).

Q: For `Cc1nc(Nc2ccccn2)sc1C(=O)/C=C/c1ccc(Cl)cc1`, which growth is on record?
A: The growth was -38.8% (active).

Q: How did the growth turn out when `COc1cc(OCc2cccc(-c3ccc(C(O)c4nccs4)cc3)c2C)cc(OC)c1CNCCNC(C)=O` (stereo not given) was run?
A: Its growth is 101% (inactive).

Q: Which growth does the source give for `CCN(CC)CCn1nc2c3c(cccc3c1=O)-c1ccccc1-2` here?
A: Its growth is 16.9% (inactive).

Q: How did the growth turn out when `O=[N+]([O-])c1ccc(Oc2ccccc2)cc1` was run?
A: Its growth is 96.8% (inactive) and 79.2% (inactive).

Q: How did the growth turn out when `CCCCCCNC(=O)Oc1ccc(/C(=C(/CC)Cc2ccccc2)c2ccc(OCCN(CC)CC)cc2)cc1` was run?
A: The growth was 55.2% (inactive).

Q: How did the growth turn out when `COc1ccc2oc3cc(NCCN(C)C)ccc3c(=O)c2c1` was run?
A: The growth was 22% (inactive).

Q: Which growth does the source give for `O=C(Nn1c2c(sc1=NCc1ccccc1)C(=O)c1ccccc1C2=O)c1cc2ccc1CCc1ccc(cc1)CC2` here?
A: Its growth is 27% (inactive).

Q: How did the growth turn out when `Cc1cc(Nc2ncnc3ccc(NC4=NC(C)(C)CO4)cc23)ccc1Oc1ccn2ncnc2c1` was run?
A: The growth was 5.69% (active).

Q: With `O=C(CN1CCN(c2cc3c(cc2F)c(=O)c(C(=O)O)cn3C2CC2)CC1)Nc1nc(-c2ccccc2)cs1` as the molecule, how does the growth read?
A: The growth was 82.1% (inactive).

Q: For `Cc1ccc(S(=O)(=O)Oc2ccc([N+](=O)[O-])cc2[N+](=O)[O-])cc1`, which growth is on record?
A: The growth was 47.9% (inactive).

Q: For `O=C1NCCC12CCN(c1c(Cl)cncc1-c1ccc(O)cc1)CC2`, which growth is on record?
A: The growth was 102% (inactive).

Q: `N#Cc1c(NC(=O)c2cccc(Br)c2)sc2c1CCCC2` was tested. Which growth did it give?
A: The growth was 62.4% (inactive).

Q: `Cc1ccc2c(c1)C(=O)/C(=C\Nc1ccc(C(N)=O)cc1)C(O)O2` (stereo not given) was tested. Which growth did it give?
A: Its growth is 130% (inactive).

Q: Which growth does the source give for `COc1cccc(-c2nnc(COc3ccc(-c4nc5ccc(C)cc5[nH]4)cc3OC)o2)c1` here?
A: Its growth is -56.2% (active).

Q: Which growth does the source give for `O=c1c2cccc3c(Nc4ccc(F)cc4)ccc(c32)c2nc3ccccc3n12` here?
A: Its growth is 124% (inactive).

Q: How did the growth turn out when `O=c1c2cc(-c3ccccc3)sc2nc2sc(-c3ccccc3)nn12` was run?
A: The growth was 96.4% (inactive).

Q: `O=C(CN1CCCCC1)Nc1nc(-c2cc3ccccc3oc2=O)cs1` was tested. Which growth did it give?
A: Its growth is 93.8% (inactive).

Q: `CCc1ncnc2c1ccn2C(C)c1ccc(OC)c(F)c1` (stereo not given) was tested. Which growth did it give?
A: The growth was 31.7% (inactive).

Q: How did the growth turn out when `CCCCCCCCCCCCCCNc1nc(CO)ncc1-c1ccc(C(F)(F)F)cc1` was run?
A: Its growth is 99.1% (inactive).

Q: Which growth does the source give for `CC(C)Cn1cnc2c3ccccc3nc(NCn3nc(-c4cc(Cl)cc(Cl)c4Cl)oc3=S)c21` here?
A: The growth was 43.8% (inactive).

Q: For `COC(=O)CCCNC(=O)C(=O)c1c(O)c(O)c(C(C)C)c2cc(C)c(-c3c(C)cc4c(C(C)C)c(O)c(O)c(C(=O)C(=O)NCCCC(=O)OC)c4c3O)c(O)c12`, which growth is on record?
A: Its growth is 11.3% (inactive).

Q: `Cn1c(-c2c(N)n(CCCN3CCOCC3)c3nc(C#N)c(C#N)nc23)nc2ccccc21` was tested. Which growth did it give?
A: The growth was -82.3% (active).

Q: `CC(=O)N1N=C(c2ccc(C(F)(F)F)cc2)CC1c1ccc2c(c1)OCO2` (stereo not given) was tested. Which growth did it give?
A: The growth was 95.6% (inactive).
